Cycloheximide cs: counter-screen for Shiga toxin inhibitors: cycloheximide protein synthesis inhibition | 300,000 tested, 12% active | AID 2314 | cell reporter, cycloheximide protein synthesis inhibition counterscreen | max response, %; in the data active means max response mostly above about 13%, no sharp cut-off; inactive means mostly below about 14%; further: read at 38.3 µM for the half of the compounds with a filed dose; 0% is about no effect
SARS PLP yeast: SARS-CoV PLP inhibition in yeast; S. cerevisiae expressing SARS-CoV PLpro, growth rescue; AID 485353; Potency, µM (series often up to 32.9 µM), for inactives: top-dose activity, positive = growth rescue, most hits filed as activators; 330,000 tested, 0.19% active; further: potency means the concentration at half of the fitted maximal effect; 0% is about no effect; nearly all actives have a fitted effect of over 55% in size
Shiga toxin inh: blocks Shiga toxin action in Vero cells. 290,000 tested, 9.2% active. inhibition, % at 38.7 µM. Vero cells, Shiga toxin protein synthesis inhibition reporter; in the data active means inhibition mostly above about 28%, no sharp cut-off; inactive means mostly below about 43%; further: 0% is about no effect
NS1 function inh: blocks influenza NS1 protein function | Potency, µM (top dose mostly 46.1 µM), for inactives: at the highest dose activity, positive = more growth | 270,000 tested, 0.4% active; further: potency means the concentration at half of the fitted maximal effect; actives are rising curves; nearly all actives have a fitted effect of over 50% in size
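Recovery from NS1-induced slow growth read by OD600 in budding yeast switched to galactose assay medium (pH 6.0, -URA) at 1:100 dilution. Compound 23 nl per well; the matching strain lacking NS1 serves as control.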
Pf growth 48h: inhibits P. falciparum growth in the first generation, 48 h. Potency, µM (top dose mostly 28.7 µM), inactives show at the highest dose activity change, negative = inhibition, most hits filed as inhibitors. AID 504832. 310,000 tested, 5.9% active. P. falciparum luciferase growth in erythrocytes, 48 h; active means well fitted inhibition curve with a large enough effect; inconclusive means small, poorly fitted or top-dose-only effect, or another doubt; inactive means no such curve, though single readings can be large or run the other way; further: potency means the concentration at half of the fitted maximal effect; on the % scale 0 is the no-effect control and ±100 the full control effect
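Here the parasites carry a stable luciferase gene and grow inside erythrocytes in Albumax-based RPMI medium with compound for one erythrocytic cycle. Activity is scored as loss of luminescent signal.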
Pf growth 96h: P. falciparum growth inhibition at 96 hour, primary screen for plastid delayed-death inhibitors. P. falciparum luciferase reporter growth, 96 h. Potency, µM (series often up to 28.7 µM), inactives show at the top dose activity change, negative = inhibition, usual class: inhibitors. 320,000 tested, 6.9% active; active means well fitted inhibition curve with a large enough effect; inconclusive means small, poorly fitted or top-dose-only effect, or another doubt; inactive means no such curve, though single readings can be large or run the other way; further: potency means the concentration at half of the fitted maximal effect; on the % scale 0 is the no-effect control and ±100 the full control effect
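Infected RBCs, 2% Hct / 0.05% parasitemia final; luciferase-reporter P. falciparum; cpd 96 h, 37 C, 5% CO2; luciferase detection reagent; luminescence.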
Active calls of the source: *; i = inactive; ? = inconclusive; · = no result shown; + = active, no number. Hits are enriched below; roughly 21% of the tested compounds scored in any of these assays. Unless noted, the call rests on the fitted dose curve.

SMILES | Cycloheximide cs | SARS PLP yeast | Shiga toxin inh | NS1 function inh | Pf growth 48h | Pf growth 96h
Cc1ccc(CNC(=O)CCc2c(C)nn(-c3ccc(N4CCOCC4)nn3)c2C)cc1 | -1 | -1% | -5 | 13% | 13% | ?
N#Cc1ccc(CN2CCN(C(=O)CCNS(=O)(=O)c3ccc(F)c(Cl)c3)CC2)cc1 | · | -3% | · | · | -22% | ?
CC(C)c1ccc(N2C(=O)NC(=O)/C(=C/C=C/c3ccco3)C2=O)cc1 | -2 | -17% | -3 | 18% | 15% | 79%
Cn1ncc2c1ncn1nc(COc3ccc4ccccc4c3)nc21 | 40* | 7% | -15 | 4% | 28% | ?
COC(=O)c1c(NC(=O)CN2CCC3(O)CCCCC3C2c2ccc(OC)cc2OC)sc(C)c1C (stereo not drawn) | 7 | -34% | -5 | 12% | 12µM* | -18%
O=C([O-])c1cc(-c2ccccc2)cc(-c2ccccc2)[n+]1Cc1ccccc1 | · | -1% | · | · | 0.52µM* | 0.52µM*
C#CCOCCOCCOCCNc1nc(N2CCN(C(=O)CCCCCCCCCCNC(=O)[C@H]([C@@H](C)CC)n3cc(CCCCN=C(N)N)nn3)CC2)nc(N2CCN(C(=O)CCCCCCCCCCNC(=O)[C@H]([C@@H](C)CC)n3cc(CCCCN=C(N)N)nn3)CC2)n1 | · | -2% | · | · | 3.7µM* | 4.1µM*
CCc1ccc(O)c(N=Cc2cccc(C)c2O)c1 | 27* | -11% | 47 | -4% | ? | ?
COc1ccc(-c2cc(=O)c3ccc(F)cc3[nH]2)cc1 | -2 | · | i | · | · | ·
COC(=O)C(C)NC(=O)C(C)NC(=O)OCc1ccccc1 (stereo not drawn) | -2 | 0% | -6 | 2% | 27% | ·
CC(NC(=O)C(C)N1C(=O)C2C3CC(C(Br)C3Br)C2C1=O)c1ccccc1 (stereo not drawn) | 14 | 3% | -25 | -2% | -8% | 24%
Cc1ccc(Nc2c([N+](=O)[O-])c(=O)oc3ccccc23)cc1C | 15 | -4% | 26 | -4% | ? | 34%
CN(Cc1ccco1)C(=O)Cn1ncc2c([nH]c3ccccc32)c1=O | -3 | 5% | -6 | -3% | -8% | 9.3µM*
CCOc1ccccc1CSc1nc2ccccc2[nH]1 | 19* | -39% | 22 | -12% | ? | ?
CC(C)(C)n1cc(C(=O)c2ccccc2)cc1-c1ccccc1 | -1 | 2% | 33 | 3% | 12µM* | ?
O=C(NCCCSc1ccccc1)c1cccnc1 | -2 | -2% | -16 | 10% | 25% | -30%
Cc1ccc(OCCN2C(=O)C(=O)c3cccc(C)c32)cc1 | -4 | 1% | -11 | -4% | 2% | -1%
O=C(NC1CCCCC1)C1CCN(c2ncccn2)CC1 | -3 | 3% | -8 | 8% | 28% | 14%
COc1ccccc1N1CCN(C(c2ccc(Cl)cc2)c2nnnn2C(C)(C)C)CC1 (stereo not drawn) | -3 | -1% | -14 | ? | 6.6µM* | ?
CCN(CC)S(=O)(=O)c1ccc(NC(=O)c2ccc(N(C)S(C)(=O)=O)cc2)cc1 | -3 | 27% | -3 | 19% | 17µM* | 8.3µM*
COc1cc(OC)cc(-c2c(-c3cccs3)c3cc(-c4ccc(OC)c(OC)c4)ccc3n2C)c1 | · | -9% | · | · | 6.6µM* | ?
CC(C)C[C@H](NC(=O)c1nc[nH]c1C(=O)NCCCCCNC(=O)OC(C)(C)C)C(=O)OC(C)(C)C | -2 | -1% | -10 | 13% | 7.4µM* | ?
Cc1ccccc1OCc1nc(-c2ccc(NC(=O)c3cccs3)cc2)no1 | 50* | -15% | 154* | -7% | ? | ?
COc1ccc(C(=O)NCCCN=C2NS(=O)(=O)c3ccccc32)cc1 | -1 | 0% | -4 | 7% | 17% | 17%
CN1CCc2nc3sc(C#N)c(N)c3c(-c3cccs3)c2C1 | 1 | -4% | -21 | 4% | 13µM* | ·
SMILES | Cycloheximide cs | SARS PLP yeast | Shiga toxin inh | NS1 function inh | Pf growth 48h | Pf growth 96h
Cc1cc(C)n(-c2nc3sc4c(c3c3nnc(SC(C)C)n23)CC(C)(C)OC4)n1 | · | · | · | -5% | · | ·
CCN(c1ccccc1)S(=O)(=O)c1cc([N+](=O)[O-])ccc1N | 28* | 0% | 58* | 2% | 46% | 5%
COCCCNc1nc(-c2ccncc2)nc2ccccc12 | -3 | -5% | -2 | -34% | ? | 40%
N/C(=N\OC(=O)/C=C/c1ccccc1Cl)c1ccncc1 | 67* | -7% | 137* | · | 328% | -8%
Cc1ccccc1OCc1nc2ccccc2c(=O)n1/N=C/c1cn[nH]c1-c1ccccc1 | 7 | 26% | 30 | 3% | ? | ?
COc1ccc2nc(NC(=O)CN3C(=O)NC4(CCCCC4)C3=O)sc2c1 | 17* | 1% | 34 | 1% | -2% | 2%
COc1ccc2c(c1OC)C(=O)N(c1cccc(C(F)(F)F)c1)C2 | 20* | 5% | 103* | -59% | 55% | 37%
COC(=O)NNC(=O)c1ccc(C(C)(C)C)cc1 | 30* | -6% | 23* | 9% | 49% | 52%
COC(=O)C(O)(c1ccc2c(c1)CCCN2)C(F)(F)F (stereo not drawn) | -6 | 1% | -10 | -1% | · | 8.3µM*
O=C1COc2ccc(OCc3ccc(F)cc3)cc21 | 51* | -19% | 101* | -59% | 118% | 31%
O=C(C[C@H]1C/C=C\C[C@H](NC(=O)OCC2c3ccccc3-c3ccccc32)C(=O)OC[C@H](Cc2ccccc2)NC1=O)N[C@H](CO)Cc1ccccc1 | · | -5% | · | · | · | ·
Cc1ccc(C(=O)O)cc1NC(=O)Nc1ccc2c(c1)OCO2 | 20* | -3% | 73* | · | 100% | 7%
Cc1cc(C)n2nc(CNS(=O)(=O)c3ccc(F)cc3)nc2n1 | 1 | 3% | -3 | 2% | 20% | ?
CCOc1ccccc1N(C(=O)c1snc(C(N)=O)c1N)C(C(=O)NC1CCCC1)c1cccs1 (stereo not drawn) | -3 | 0% | -11 | 15% | 9.3µM* | ?
NCc1nnn(Cc2ccccc2)c1N | · | · | · | -1% | · | ·
O=C(O)CC(Cc1ccccc1)C(=O)NCC12CC3CC(CC(C3)C1)C2 (stereo not drawn) | 8 | 6% | -3 | · | ? | -7%
CCCC(C)C1(CC)C(=O)NC(=Nc2ccccc2OC)NC1=O (stereo not drawn) | 6 | -1% | 20 | -7% | -2% | 10µM*
